# Several values for one entry are separate records, joined by “and”; a condition that tells them apart may be missing. Equal entries are not always repeated. Structures can show the parent of a compound that is named as a salt. About 620 (11%) of roughly 5,800 compounds showed activity. This excerpt belongs to a sample that is enriched for actives. Unmarked numbers belong to inactive results.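 The calls were made as follows: active = score above a cut-off or among the top three wells of a plate; in these data no inactive exceeds 0.85.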
# Test system: primary human hepatic stellate cells (donor 1)
# Experiment: scaled lipid accumulation score (0 = DMSO-like, 1 = nortriptyline-like); higher = stronger HSC inactivation (lipid re-accumulation), active = hit call of the paper
# Details: 48 h
# [1] = library stock concentration: 1 mM
# [2] = library stock concentration: 3.33 mM
# [3] = library stock concentration: 10 mM
compound,measurement,setting,value
CCCCCCCCCCCC1N[C@H](C(=O)O)CS1 (stereo not given in full),scaled lipid accumulation score,[1],≤ 0
CCCCC[C@H](O)/C=C/[C@@H]1[C@H](CCCCCCC(=O)O)[C@H](O)C[C@H]1O [8-iso Prostaglandin F1.beta.],scaled lipid accumulation score,[1],≤ 0
Cc1[nH]ccc2c1[nH]c1cc(=O)ccc12 [Harmol hydrochloride monohydrate],scaled lipid accumulation score,,0.689
"O=C(O)CCC/C=C\C[C@H]1C(=O)C=C[C@@H]1CC[C@@H](O)CCc1ccccc1 [17-phenyl trinor-13,14-dihydro Prostaglandin A2]",scaled lipid accumulation score,[1],≤ 0
Cc1cc(Nc2ccc(NC(=O)c3ccc(Nc4ccnc5ccccc45)cc3)cc2)nc(N)n1,scaled lipid accumulation score,[2],0.147
same,scaled lipid accumulation score,[3],≤ 0
CNCc1ccc(C)c(NC(=O)c2ccc(Nc3nc(-c4ccccc4)c4ccccc4n3)cc2)c1 [listing 1 of 2 here],scaled lipid accumulation score,[3],0.17
CNCc1ccc(C)c(NC(=O)c2ccc(Nc3nc(-c4ccccc4)c4ccccc4n3)cc2)c1 [listing 2 of 2 here],scaled lipid accumulation score,[2],1.14 (active)
CCC(C)(Oc1ccc(C2(c3ccc(OC(C)(CC)C(=O)O)cc3)CCCCC2)cc1)C(=O)O (stereo not given) [Clinofibrate],scaled lipid accumulation score,[2],≤ 0
same,scaled lipid accumulation score,[3],≤ 0
CNCC[C@H](Oc1cccc2ccccc12)c1cccs1 [Duloxetine],scaled lipid accumulation score,[3],1.39 (active)
CNCC[C@H](Oc1cccc2ccccc12)c1cccs1 [Duloxetine HCl],scaled lipid accumulation score,[2],0.357
same,scaled lipid accumulation score,[3],0.796
CNCC[C@@H](Oc1ccccc1C)c1ccccc1 [Atomoxetine HCl],scaled lipid accumulation score,[2],0.319
same,scaled lipid accumulation score,[3],0.514
CNCC[C@H](Oc1cccc2ccccc12)c1cccs1,scaled lipid accumulation score,[3],0.953 (active)
CNCC[C@@H](Oc1ccccc1C)c1ccccc1 [Tomoxetine hydrochloride],scaled lipid accumulation score,[3],0.484
CNCCC(Oc1ccccc1OC)c1ccccc1 (stereo not given) [Nisoxetine hydrochloride],scaled lipid accumulation score,,0.246
same,scaled lipid accumulation score,[3],0.751 and 0.328
CNCC[C@H](Oc1cccc2ccccc12)c1cccs1.Cl [Duloxetine hydrochloride],scaled lipid accumulation score,library stock concentration: 6 mM,1.05 (active)
CNCC[C@@H](Oc1ccccc1C)c1ccccc1 [Atomoxetine hydrochloride],scaled lipid accumulation score,library stock concentration: 7.2 mM,0.064
CN(C)[C@@H](CCOc1cccc2ccccc12)c1ccccc1 [Dapoxetine HCl],scaled lipid accumulation score,[2],0.506
same,scaled lipid accumulation score,[3],0.625
CNCC[C@@H](Oc1ccccc1C)c1ccccc1 [Tomoxetine],scaled lipid accumulation score,[3],0.59
Nc1n[nH]c(N)c1N=Nc1ccc(O)cc1 [Cdk9 Inhibitor II],scaled lipid accumulation score,[2],≤ 0
O=C(O)Cn1c(C(=O)Nc2nc(-c3ccccc3Cl)cs2)cc2ccccc21,scaled lipid accumulation score,[3],≤ -0.001
CC1=CC(=O)C2=C(C)CC[C@@H]3[C@H](OC(=O)[C@H]3C)[C@@H]12 [Leucomisine],scaled lipid accumulation score,,≤ 0
CCCCC[C@H](O)/C=C/[C@H]1C(=O)C[C@H](O)[C@@H]1CCCCCCC(=O)O [Prostaglandin D1],scaled lipid accumulation score,[1],0.018
CCCCC[C@H](O)/C=C/[C@H]1C(=O)C=C[C@@H]1C/C=C\CCCC(=O)O [Prostaglandin J2],scaled lipid accumulation score,[1],≤ 0 and ≤ -0.021
C[C@]1(O)C[C@@H](c2nc(-c3ccc4ccc(-c5ccccc5)nc4c3)c3c(N)nccn32)C1,scaled lipid accumulation score,library stock concentration: 80 uM,0.05
same,scaled lipid accumulation score,library stock concentration: 400 uM,≤ -0.009
same,scaled lipid accumulation score,library stock concentration: 2 mM,≤ -0.009
same,scaled lipid accumulation score,[3],≤ -0.009
C[C@]1(O)C[C@@H](c2nc(-c3ccc4ccc(-c5ccccc5)nc4c3)c3c(N)nccn32)C1 [OSI-906 (Linsitinib)],scaled lipid accumulation score,[2],≤ 0
same,scaled lipid accumulation score,[3],≤ 0
NCCCCCCCCCCNS(=O)(=O)c1cccc2c(Cl)cccc12 [A-7 hydrochloride],scaled lipid accumulation score,[3],0.41
CC1CNCCN1S(=O)(=O)c1cccc2cnccc12 (stereo not given),scaled lipid accumulation score,[3],0.081
Cl.O=S(=O)(c1cccc2c(Cl)cccc12)N1CCCNCC1,scaled lipid accumulation score,[3],0.935 (active)
Cl.O=S(=O)(c1cccc2c(Cl)cccc12)N1CCCNCC1 [ML 9 hydrochloride],scaled lipid accumulation score,[3],0.941 (active)
CCCCCCCC/C=C\CCCCCC(=O)OC [cis-7-Hexadecenoic Acid methyl ester],scaled lipid accumulation score,[1],≤ 0
CNc1nc(Nc2cn(C(C)(C)C#N)nc2C)ncc1C(F)(F)F,scaled lipid accumulation score,[2],≤ -0.009
same,scaled lipid accumulation score,[3],0.132
N[C@@H]1[C@H]2CN(c3nc4c(cc3F)c(=O)c(C(=O)O)cn4-c3ccc(F)cc3F)C[C@@H]12 [Trovafloxacin mesylate],scaled lipid accumulation score,[3],0.112
CCCCCCCCCC(=O)NC(CN1CCOCC1)C(O)c1ccccc1 (racemic),scaled lipid accumulation score,[1],≤ -0.021
Cc1ccc(C(=O)Cn2c3c(sc2=N)CCCC3)cc1 [Pifithrin-.alpha.],scaled lipid accumulation score,[1],≤ 0

# Source: the supplement of paper PMC9135407
